{"source": "PubChem BioAssay AID493169", "about": "(National Center for Advancing Translational Sciences (NCATS), 2011)", "note": "Inconclusive results are not listed. Values without a mark were called inactive. Active and inactive are the calls of the source. The call rests on the fitted dose curve; in most records, active means well fitted inhibition curve with a large enough effect; inconclusive means small, poorly fitted or top-dose-only effect; inactive means flat fitted curve, though single readings scatter. On the % scale 0 is the no-effect control and ±100 the full control effect; potency means the concentration at half of the fitted maximal effect."}
{"assay": "CHOP2 Reporter Counterscreen Assay for Inhibitors of Ubiquitin-specific Protease USP2a;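 further: activated enterokinase alone at 50 pM in a cell-free format rather than USP2a or CHOP2; nearly all actives have a fitted effect of over 55% in size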", "conditions": "purified enterokinase, fluorogenic substrate, 485/531 nm; series mostly up to 38.3 µM; activity change, negative = inhibition: at the top concentration", "outline": "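Cell-free counterscreen with pre-activated enterokinase alone (50 pM final) in 20mM Tris-HCl pH 8.0, 2mM CaCl2, 2mM beta-mercaptoethanol, 0.05% CHAPS; compound preincubation 30 min RT, reporter substrate 25nM final, fluorescence read after 10 min (Ex 485/Em 531).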", "units": {"activity change, negative = inhibition": "%"}}
{"smiles": "O=S(=O)(c1ccccc1)N(CC1CO1)c1cc(Cl)ccc1Cl", "note": "(stereo not given)", "activity change, negative = inhibition": 2.84}
{"smiles": "Cc1cc(C)cc(OCC(=O)Nc2ccc(N3CCCC3)cc2)c1", "Potency": "10 µM (active)"}
{"smiles": "Cc1ccc(O)c(CC(C)C)n1", "activity change, negative = inhibition": 2.61}
{"smiles": "NC(=O)C[C@@H]1N[C@]2(C(=O)Nc3ccccc32)[C@@H]2C(=O)N(c3cc(C(F)(F)F)ccc3Cl)C(=O)[C@H]12", "activity change, negative = inhibition": 4.19}
{"smiles": "C=CCn1c(Br)nc2c1c(=O)n(C)c(=O)n2C", "activity change, negative = inhibition": 11.7}
{"smiles": "O=C(CSCCO)Nc1cccc2ccccc12", "activity change, negative = inhibition": -4.29}
{"smiles": "CNS(=O)(=O)c1cccc(C(=O)OCC(=O)c2cc(C)n(-c3ccc4c(c3)OCO4)c2C)c1", "activity change, negative = inhibition": 8.11}
{"smiles": "c1ccc(-c2nc3nc4ccccc4nc3n2Cc2ccco2)cc1", "activity change, negative = inhibition": 3.7}
{"smiles": "O=S(=O)(Nc1cccc(-c2cn3c(n2)SCC3)c1)c1ccc(F)cc1F", "activity change, negative = inhibition": 0.249}
{"smiles": "CCOc1ccc(NC(=O)N(CCCN2CCOCC2)Cc2cccnc2)cc1", "activity change, negative = inhibition": 5.89}
{"smiles": "O=C(COC(=O)c1ccc(NS(=O)(=O)c2cccs2)cc1)Nc1nc2c(F)c(F)c(F)cc2s1", "Potency": "10 µM (active)"}
{"smiles": "Cc1ccc(NC(=O)CSc2nnc(COc3ccc(C#N)cc3)n2-c2ccccc2)cc1C", "activity change, negative = inhibition": -2.49}
{"smiles": "COCCCNCCCOc1ccc(C)cc1Br", "activity change, negative = inhibition": 6.77}
{"smiles": "Cc1ccc(NC(=O)c2onc(C)c2Cl)cc1", "activity change, negative = inhibition": -0.102}
{"smiles": "CCOc1cc(/C=C2\\C(=O)N(c3nc(-c4ccc(Br)cc4)cs3)N=C2c2ccccc2)ccc1O", "Potency": "4.47 µM (active)"}
{"smiles": "NS(=O)(=O)c1cc(C(=O)NC2CCSc3ccccc32)ccc1Cl", "note": "(stereo not given)", "Potency": "10 µM (active)"}
{"smiles": "O=C(Nc1ncccc1Cl)c1cccc(F)c1", "activity change, negative = inhibition": 4.25}
{"smiles": "COc1ccc(CC(NC(C)=O)C(=O)NC2CCN(c3nc(C)cc(C)c3C#N)CC2)c(OC)c1", "note": "(stereo not given)", "activity change, negative = inhibition": -0.767}
{"smiles": "Clc1ccccc1-c1nnc2sc(-c3cccs3)nn12", "activity change, negative = inhibition": -19.6}
{"smiles": "CCCCC(CC)CN=C(N)NC(N)=NCCCCCCN=C(N)NC(N)=NCC(CC)CCCC", "note": "(stereo not given)", "Potency": "5.62 µM (active)"}
{"smiles": "COc1ccccc1-n1c(SCC(=O)Nc2ccc(C)cc2)nc(O)cc1=O", "activity change, negative = inhibition": -9.74}
{"smiles": "Cc1ccc(C(=O)O/N=C/c2c(C(F)(F)F)nn(C)c2Sc2ccc(Cl)cc2)cc1", "activity change, negative = inhibition": -0.861}
{"smiles": "CC(NC(=O)COc1ccccc1-c1ccccc1)c1ccccc1", "note": "(stereo not given)", "activity change, negative = inhibition": -0.69}
{"smiles": "Cc1ccccc1N=C1NC(=O)CS1", "activity change, negative = inhibition": 2.43}
{"smiles": "O=C(O)C(Cc1ccccc1)N1C(=O)/C(=C/C=C/c2ccco2)SC1=S", "note": "(stereo not given)", "Potency": "2.51 µM (active)"}
{"smiles": "Cc1c(N=C/C=C2\\N(C)c3ccccc3C2(C)C)c(=O)n(-c2ccccc2)n1C", "activity change, negative = inhibition": 0.17}
{"smiles": "Cc1ccc(N2CCN(C(=O)CCc3nc4ccccc4[nH]3)CC2)c(C)c1", "activity change, negative = inhibition": 3.76}
{"smiles": "COc1ccc(-n2c(O)c(/C=N/n3cnnc3)c3ccccc3c2=O)cc1", "activity change, negative = inhibition": 9.52}
{"smiles": "COC(=O)N/N=C\\c1cc(Br)ccc1OCc1ccccc1", "activity change, negative = inhibition": -4.47}
{"smiles": "CC1CC(C)CN(C(=O)CSc2nnc(-c3ccc(Cl)cc3)o2)C1", "note": "(stereo not given)", "activity change, negative = inhibition": 3.09}
{"smiles": "CC1(C)CC(=O)C=C(NCc2cccs2)C1", "activity change, negative = inhibition": 2.48}
{"smiles": "COC(=O)CSc1nnc(NC(=O)C2CC(=O)N(c3ccc(F)cc3)C2)s1", "note": "(stereo not given)", "Potency": "10 µM (active)"}
{"smiles": "C=CCn1c(O)c(C(CC)=NCCN2CCOCC2)c(=O)[nH]c1=O", "activity change, negative = inhibition": 6.89}
{"smiles": "Cc1ccc(C)n1-c1cc(S(=O)(=O)N2CCOCC2)ccc1N1CCCC1", "activity change, negative = inhibition": 5.06}
{"smiles": "S=c1[nH]nc(-c2cc(-c3ccco3)[nH]n2)n1-c1cccc2ccccc12", "activity change, negative = inhibition": -21.8}
{"smiles": "O=C(COC(=O)c1cccc(S(=O)(=O)N2CCc3ccccc32)c1)NC1CCS(=O)(=O)C1", "note": "(stereo not given)", "activity change, negative = inhibition": 7}
{"smiles": "O=C(/C=N/O)NCc1cccnc1", "activity change, negative = inhibition": 0.652}
{"smiles": "Cc1cc(C)cc(NC(=O)CSc2nc3c(c(=O)[nH]2)CN(Cc2ccc(F)cc2)CC3)c1", "activity change, negative = inhibition": -11.1}
{"smiles": "CCOC(=O)N1CCN(C(=O)CN(c2ccc(Oc3ccccc3)cc2)S(C)(=O)=O)CC1", "activity change, negative = inhibition": -1.23}
{"smiles": "Cc1cc(C)c(NC(=O)C[N+](C)(C)CC(O)COc2cccc3ccccc23)c(C)c1", "note": "(stereo not given)", "activity change, negative = inhibition": -4.33}
